From PubChem BioAssay (NCATS)
Inconclusive results are not listed. Unmarked numbers belong to inactive results. Activity calls are given as the source filed them. The call rests on the fitted dose curve; in most records, active means well fitted inhibition curve with a large enough effect; inconclusive means small, poorly fitted or top-dose-only effect; inactive means flat fitted curve, though single readings scatter.

Each compound was assayed on CP191 (assay: qHTS profiling for inhibitors of Plasmodium falciparum proliferation (AID 504749; further: nearly all actives have a fitted effect of over 60% in size;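 on activity, negative = inhibition: 0% = DMSO vehicle and full inhibition = artemisinin control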)). Conditions: P. falciparum in erythrocytes, SYBR Green DNA, 72 h; series mostly up to 28.7 µM; activity, negative = inhibition: at the top concentration.
In short: (§1)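 P. falciparum-infected erythrocytes (0.3% parasitemia, 2.5% hematocrit) incubated with compound 72 h at 37 C, 5% CO2. Parasite DNA detected by SYBR Green after lysis, overnight at room temperature; normalised to 0.29 uM artemisinin and DMSO.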
Potency means the concentration at half of the fitted maximal effect.

Compound | activity, negative = inhibition | Potency
Cc1cc(-c2ccc(N=Nc3c(S(=O)(=O)O)cc4cc(S(=O)(=O)O)cc(N)c4c3O)c(C)c2)ccc1N=Nc1c(S(=O)(=O)O)cc2cc(S(=O)(=O)O)cc(N)c2c1O | -21.3% | –
CC(CN(C)C)CN1c2ccccc2Sc2ccc(C(F)(F)F)cc21 (stereo not drawn) | – | 8.91 µM (active)
CC(=O)c1ccc2c(c1)N(CCCN1CCN(CCO)CC1)c1ccccc1S2 | – | 11.2 µM (active)
C[C@H](CCC(=O)O)[C@H]1CC[C@H]2[C@@H]3CC[C@@H]4C[C@H](O)CC[C@]4(C)[C@H]3C[C@H](O)[C@]12C | 7.25% | –
CNC(=O)c1c(I)c(C(=O)NCC(=O)Nc2c(I)c(C(=O)O)c(I)c(C(=O)NCCO)c2I)c(I)c(N(C)C(C)=O)c1I | -9.69% | –
S=C1SCN(Cc2ccccc2)CN1Cc1ccccc1 | -20.1% | –
O=P(O)(O)OP(=O)(O)O | -27.1% | –
OC/C=C/c1ccccc1 | 6.44% | –
O=C1c2ccccc2C(=O)C1c1ccc(Cl)cc1 | 25% | –
CC(=O)Oc1cccc2c1C(=O)c1c(OC(C)=O)cc(C(=O)O)cc1C2=O | -6.5% | –
CCCCCCCCCCCCCCCCCC[N+](C)(C)CCC[Si](OC)(OC)OC | -5.34% | –
CC(=O)Nc1ccc(NC(=S)NC(=O)c2ccc(C(C)(C)C)cc2)cc1 | -8.41% | –
CC(=O)Nc1c(I)c(C(=O)O)c(I)c(N(C)C(C)=O)c1I | -0.246% | –
O=C1c2ccccc2CN2C(=O)c3ccccc3CN12 | 9.85% | –
CC(C)CCCCCCc1ccc(O)cc1 | -22.2% | –
O=C(Nc1ccc(O)cc1)c1ccccc1O | 3.49% | –
COc1ccc2nc(NC(=O)Nc3ccccc3)sc2c1 | -28.3% | –

Each compound was assayed on CP192 in the same assay as above. Conditions: P. falciparum in erythrocytes, SYBR Green DNA, 72 h; series mostly up to 28.7 µM; activity, negative = inhibition: at the top concentration.
In short: as §1

Compound | activity, negative = inhibition | Potency
Cc1cc(-c2ccc(N=Nc3c(S(=O)(=O)O)cc4cc(S(=O)(=O)O)cc(N)c4c3O)c(C)c2)ccc1N=Nc1c(S(=O)(=O)O)cc2cc(S(=O)(=O)O)cc(N)c2c1O | -20.3% | –
CC(CN(C)C)CN1c2ccccc2Sc2ccc(C(F)(F)F)cc21 (stereo not drawn) | -0.059% | –
C[C@H](CCC(=O)O)[C@H]1CC[C@H]2[C@@H]3CC[C@@H]4C[C@H](O)CC[C@]4(C)[C@H]3C[C@H](O)[C@]12C | -1.54% | –
CNC(=O)c1c(I)c(C(=O)NCC(=O)Nc2c(I)c(C(=O)O)c(I)c(C(=O)NCCO)c2I)c(I)c(N(C)C(C)=O)c1I | 7.46% | –
S=C1SCN(Cc2ccccc2)CN1Cc1ccccc1 | -0.712% | –
Nc1ccc(N=Nc2ccccc2)c(N)n1 | -0.115% | –
O=P(O)(O)OP(=O)(O)O | -20.1% | –
OC/C=C/c1ccccc1 | -1.13% | –
CN(C)CCC=C1c2ccccc2C(C)(C)c2ccccc21 | -6.94% | –
CN1CCCC(CN2c3ccccc3Sc3ccccc32)C1 (stereo not drawn) | -11.3% | –
O=C1c2ccccc2C(=O)C1c1ccc(Cl)cc1 | 4.62% | –
CC(=O)Oc1cccc2c1C(=O)c1c(OC(C)=O)cc(C(=O)O)cc1C2=O | -1.51% | –
CC[C@H]1OC(=O)[C@H](C)[C@@H](O[C@H]2C[C@@](C)(OC)[C@@H](O)[C@H](C)O2)C(C)[C@@H](O[C@@H]2O[C@H](C)C[C@H](N(C)C)[C@@H]2O)[C@](C)(OC)C[C@@H](C)C(=O)[C@H](C)[C@@H](O)[C@]1(C)O (stereo partly drawn) | -16.9% | –
O=C(c1cc2ccccc2o1)N1CCN(Cc2ccccc2)CC1 | -15.3% | –
CCCCCCCCCCCCCCCCCC[N+](C)(C)CCC[Si](OC)(OC)OC | 2.09% | –
CCN(CC)CCC(=O)N1c2ccccc2Sc2ccc(Cl)cc21 | -29.3% | –
CC(=O)Nc1ccc(NC(=S)NC(=O)c2ccc(C(C)(C)C)cc2)cc1 | -0.108% | –
CC(=O)Nc1c(I)c(C(=O)O)c(I)c(N(C)C(C)=O)c1I | -2.45% | –
NC(N)=NCC1COc2ccccc2O1 (stereo not drawn) | -10.2% | –
CN(C)C(=O)CCSC(SCCC(=O)O)c1cccc(/C=C/c2ccc3ccc(Cl)cc3n2)c1 (stereo not drawn) | -14% | –
O=C1c2ccccc2CN2C(=O)c3ccccc3CN12 | 0.529% | –
Cn1c(=O)c2c(ncn2CCOC(=O)C(C)(C)Oc2ccc(Cl)cc2)n(C)c1=O | -0.419% | –
CC(C)CCCCCCc1ccc(O)cc1 | 2.59% | –
N[C@@H](Cc1cc(I)c(Oc2ccc(O)c(I)c2)c(I)c1)C(=O)O | -10.3% | –
O=C(Nc1ccc(O)cc1)c1ccccc1O | 0.0479% | –
C#C[C@]1(O)CC[C@@H]2[C@H]3CCC4=CC(=O)CC[C@H]4[C@H]3C(=C)C[C@@]21CC | – | 0.379 µM (active)
Cn1c(O)c(N=NC(N)=S)c2ccccc21 | -25.1% | –
OCc1ccccc1 | -13.9% | –
COc1ccc2nc(NC(=O)Nc3ccccc3)sc2c1 | -0.741% | –
O=C(OCc1ccccc1)c1cccnc1 | -6.91% | –

What follows are compounds tested on CP194 in the same assay as above. Conditions: P. falciparum in erythrocytes, SYBR Green DNA, 72 h; series mostly up to 28.7 µM; activity, negative = inhibition: at the top concentration.
In short: as §1

Compound | activity, negative = inhibition | Potency
CCOC(=O)Cc1ccc(-c2ccccc2)cc1 | -6.53% | –
C[C@H](CCC(=O)O)[C@H]1CC[C@H]2[C@@H]3CC[C@@H]4C[C@H](O)CC[C@]4(C)[C@H]3C[C@H](O)[C@]12C | -4.5% | –
CNC(=O)c1c(I)c(C(=O)NCC(=O)Nc2c(I)c(C(=O)O)c(I)c(C(=O)NCCO)c2I)c(I)c(N(C)C(C)=O)c1I | 1.36% | –
S=C1SCN(Cc2ccccc2)CN1Cc1ccccc1 | -2.6% | –
Nc1ccc(N=Nc2ccccc2)c(N)n1 | -7.27% | –
O=P(O)(O)OP(=O)(O)O | -18.8% | –
OC/C=C/c1ccccc1 | -0.206% | –
O=C1c2ccccc2C(=O)C1c1ccc(Cl)cc1 | 4.22% | –
CC(=O)Oc1cccc2c1C(=O)c1c(OC(C)=O)cc(C(=O)O)cc1C2=O | 6.78% | –
CCCCCCCCCCCCCCCCCC[N+](C)(C)CCC[Si](OC)(OC)OC | -13% | –
CC(=O)Nc1ccc(NC(=S)NC(=O)c2ccc(C(C)(C)C)cc2)cc1 | -0.179% | –
CC(=O)Nc1c(I)c(C(=O)O)c(I)c(N(C)C(C)=O)c1I | 8.63% | –
c1ccc2c(c1)Sc1ccccc1N2CCN1CCCC1 | – | 13.5 µM (active)
O=C1c2ccccc2CN2C(=O)c3ccccc3CN12 | 6.42% | –
C/C(=C\C(=O)OCCCCCCCCC(=O)O)C[C@@H]1OC[C@H](C[C@@H]2O[C@H]2[C@@H](C)[C@H](C)O)[C@@H](O)[C@H]1O | – | 0.135 µM (active)
Cn1c(=O)c2c(ncn2CCOC(=O)C(C)(C)Oc2ccc(Cl)cc2)n(C)c1=O | -0.799% | –
CC(C)CCCCCCc1ccc(O)cc1 | 0.0772% | –
O=C(Nc1ccc(O)cc1)c1ccccc1O | 16.8% | –
C#C[C@]1(O)CC[C@@H]2[C@H]3CCC4=CC(=O)CC[C@H]4[C@H]3C(=C)C[C@@]21CC | – | 0.536 µM (active)
OCc1ccccc1 | 0.192% | –
COc1ccc2nc(NC(=O)Nc3ccccc3)sc2c1 | -17.6% | –
